Source: PubChem BioAssay (several laboratories)
CYP2C9 activ – human CYP2C9 activators, primary screen, biochemical, luminescence; Cytochrome P450 2C9 (Homo sapiens), P11712; recombinant CYP2C9, luciferin-H conversion; hits give high values; factor 1 = untreated enzyme, 0 = blocked; activation factor at 5 µM; 96,000 tested, 1.4% active; AID 1024, 2008;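 active means activation factor of 2 or more for CYP2C9 at a 5 µM dose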;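 further: 0 = sulfaphenazole-blocked wells and 1 = vehicle-only wells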
CYP2C19 inh – blockers of cytochrome P450 2C19 activity – biochemical, luminescence, ADME assay, primary screen. inhibition, % at 5 µM. P33261. AID 778, 2007. CYP2C19 Supersomes, luciferin-H EGE luminescence, 30 min. 96,000 tested, 21% active;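 active means CYP2C19 inhibition above a set limit at 5 µM in the primary screen, cut at about 50% in these data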;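 further: plate controls were negative control wells for no effect and 2.5 mM tranylcypromine positive control for full effect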
Target sequence (P33261 whole entry, looked up): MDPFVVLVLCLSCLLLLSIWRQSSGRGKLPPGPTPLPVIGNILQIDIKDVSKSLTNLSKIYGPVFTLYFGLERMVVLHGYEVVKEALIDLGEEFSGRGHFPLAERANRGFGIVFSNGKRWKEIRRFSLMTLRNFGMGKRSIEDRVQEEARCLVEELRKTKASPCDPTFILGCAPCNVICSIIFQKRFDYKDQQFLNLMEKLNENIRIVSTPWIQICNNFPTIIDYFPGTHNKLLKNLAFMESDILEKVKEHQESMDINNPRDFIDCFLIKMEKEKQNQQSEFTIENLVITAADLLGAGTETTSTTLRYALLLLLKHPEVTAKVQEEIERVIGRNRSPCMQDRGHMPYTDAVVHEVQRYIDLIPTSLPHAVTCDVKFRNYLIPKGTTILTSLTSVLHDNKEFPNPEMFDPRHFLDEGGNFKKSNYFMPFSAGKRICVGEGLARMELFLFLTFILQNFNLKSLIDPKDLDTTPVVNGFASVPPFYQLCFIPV
sEH act – soluble epoxide hydrolase activators, primary screen, biochemical, human sEH | Bifunctional epoxide hydrolase 2 (Homo sapiens), P34913 | purified human sEH enzymatic activity, activator screen | activation, % at 2 µM | 91,000 tested, 0.04% active | AID 717, 2007; in the data active means activation above about 37%
CYP2C9 inhib – blockers of cytochrome P450 2C9 activity – biochemical, luminescence, ADME assay, primary screen; P11712; CYP2C9 Supersomes, luciferin-H conversion; inhibition, % at 5 µM; 96,000 tested, 20% active; AID 777, 2007;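 active means blocking of liver enzyme CYP2C9 beyond about 50% at 5 µM, limit read from the data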
CYP2C19 act – human CYP2C19 activators, primary screen, biochemical, luminescence | Cytochrome P450 2C19 (Homo sapiens), P33261 | recombinant CYP2C19, luciferin-H EGE luminescence; hits give high values; 0 = fully inhibited enzyme, 1 = untreated enzyme | activation factor at 5 µM | 96,000 tested, under 10 active | AID 1025, 2008;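 active means activation factor of at least 2 at 5 µM in the primary screen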;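 further: 0 = wells with 2.5 mM tranylcypromine and 1 = vehicle-only wells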
sEH inh – soluble epoxide hydrolase inhibitors, primary screen, biochemical, human sEH; Bifunctional epoxide hydrolase 2 (Homo sapiens), P34913; recombinant human sEH enzymatic activity assay; inhibition, % at 2 µM; 91,000 tested, 0.34% active; AID 707, 2007; in the data active means inhibition above about 80%
* marks the source's active call; other numbers are inactive results; . = not tested or not shown. Most compounds without a hit are left out; they make up all but 27% or so of the library.

SMILES	CYP2C9 activ	CYP2C19 inh	sEH act	CYP2C9 inhib	CYP2C19 act	sEH inh
Cn1cnnc1SCC(=O)Nc1cccc(C(=O)O)c1	1.1	-3	-2	-5	1	3
O=C(c1cc2ccccc2oc1=O)N1CCN(CCc2ccccc2)CC1	1	-5	.	-1	1.1	.
CCOc1ccc(S(=O)(=O)NCc2cccs2)cc1	0.6	47	-1	42	0.5	1
Cc1ccc(OCc2nc(C#N)c(NCCCn3ccnc3)o2)cc1	0.1	99*	2	91*	0	-1
C=CCN1C(=O)C(Cc2ccc(OCC)cc2)S/C1=N\N=C\c1cccs1 (centres undefined)	0.5	30	26	54*	0.7	-23
Cc1c(Cl)cccc1NC(=S)NN1CCOCC1	1.1	67*	-3	-7	0.3	3
O=C(Nc1ccc(-n2nncc2-c2ccco2)cc1)c1cccc(F)c1	0.3	96*	-70	72*	0	71
COC(=O)CN(c1ccc2c(c1)OCO2)S(C)(=O)=O	0.9	46	9	12	0.5	-10
Cc1cc(C)cc(N(CC(=O)NC2CCCCC2)C(=O)c2ccc(C)s2)c1	1.1	26	-4	-5	0.7	7
COc1cc(OC)cc(C(=O)N2c3ccc(F)cc3CCC2C)c1 (centres undefined)	0.8	54*	-12	20	0.5	14
CCN(CC)C(=O)CN(c1cc2c(cc1OC)oc1ccccc12)S(=O)(=O)c1ccc(C)cc1	0.9	15	9	14	0.8	-7
Cc1nc2sc(C(c3cccs3)N3CCC(C(N)=O)CC3)c(O)n2n1 (centres undefined)	0.7	-8	-4	26	1.1	4
COC(=O)c1ccc(NC(=O)CSc2nnc(COc3ccccc3)n2C)cc1	0.8	15	3	17	0.8	-4
Cc1cc(Br)cn2ccnc12	1.2	-14	-1	-18	1.1	1
N#Cc1nc(-c2ccco2)oc1NCCCn1ccnc1	0.2	86*	-14	84*	0.1	17
CCCC(=O)Nc1nc(-c2ccc(OC)cc2)cs1	0	64*	3	96*	0.4	-5
O=C1CC(C(=O)O)C2(CCCC2)O1 (centres undefined)	.	.	0	.	.	6
Cc1ccc(O)c(-c2cc(-c3ccccc3C)[nH]n2)c1	0	82*	-6	98*	0.2	11
CCOC(=O)c1c(NC(=O)CSc2n[nH]c(N)n2)sc(CC)c1C	0.2	50	.	76*	0.5	.
Nc1ccc(Cc2nc3c(ccc4ccccc43)[nH]2)cc1	0.7	86*	13	33	0.1	-16
COc1ccc(-c2nn(-c3ccccc3)cc2/C=N/NS(=O)(=O)c2ccccc2)cc1	0.4	8	-9	63*	0.9	11
CC(C)C(=O)NCCc1nc2ccccc2n1C	1	20	7	1	0.8	-6
O=C(CSc1nc2c(c(=O)n1-c1ccc(Br)cc1)SCC2)Nc1nccs1	0.7	61*	47*	27	0.4	-45
CC(=O)NCCc1ccc(S(=O)(=O)Nc2cccnc2)cc1	1	19	-4	5	0.8	7
COC(=O)c1ccc2c(=O)n(CCN3CCOCC3)c(=S)[nH]c2c1	1	12	8	-4	0.9	-11
